Test results from PubChem BioAssay (Tox21).
Results filed as inconclusive are left out. Entries that show only a call come without a potency. Active and inactive are the calls of the source. Unless noted, the call rests on the fitted dose curve; in most records, active means well fitted curve in the direction sought with a large enough effect in the repeat runs; inconclusive means weak or mixed curves; inactive means no such curve, though single readings can be large; an effect the other way counts as inactive or inconclusive.

Legend:
[1] = qHTS assay to identify small molecule antagonists of the glucocorticoid receptor (GR) signaling pathway - cell viability counter screen (AID 720693); further: nearly all actives have a fitted effect of over 55% in size
[2] = qHTS assay for identifying genotoxic compounds that show differential cytotoxicity against isogenic chicken DT40 cell lines with known DNA damage response pathways - Rev3 mutant cell line (AID 743014); further: nearly all actives have a fitted effect of over 55% in size; further: potency means the concentration at half of the fitted maximal effect
[3] = qHTS assay for identifying genotoxic compounds that show differential cytotoxicity against isogenic chicken DT40 cell lines with known DNA damage response pathways - Rad54/Ku70 mutant cell line (AID 743015); further: nearly all actives have a fitted effect of over 60% in size; further: potency means the concentration at half of the fitted maximal effect
[4] = qHTS assay to identify small molecule antagonists of the androgen receptor (AR) signaling pathway using the MDA cell line - cell viability counter screen (AID 743041; further: nearly all actives have a fitted effect of over 45% in size)
Summary of the method: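 MDA-kb2 AR-luc cells (MMTV-luciferase, AR/GR responsive) treated with compounds plus R1881 agonist for 16 h at 37C. CellTiter-Fluor added at 15.5 h; fluorescence read after 30 min in the same wells.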

[5] = qHTS assay to identify small molecule antagonists of the androgen receptor (AR) signaling pathway - cell viability counter screen (AID 743033; further: nearly all actives have a fitted effect of over 45% in size)
[6] = target: Androgen receptor (Homo sapiens) (UniProt P10275); assay: qHTS assay to identify small molecule antagonists of the androgen receptor (AR) signaling pathway (AID 743035; active means well fitted inhibition curve with a large enough effect in the signal ratio in the repeat runs, not every such curve was filed as active; the % refers to the signal ratio; further: potency means the concentration at half of the fitted maximal effect)
Androgen receptor (Homo sapiens), sequence (P10275 whole entry, looked up): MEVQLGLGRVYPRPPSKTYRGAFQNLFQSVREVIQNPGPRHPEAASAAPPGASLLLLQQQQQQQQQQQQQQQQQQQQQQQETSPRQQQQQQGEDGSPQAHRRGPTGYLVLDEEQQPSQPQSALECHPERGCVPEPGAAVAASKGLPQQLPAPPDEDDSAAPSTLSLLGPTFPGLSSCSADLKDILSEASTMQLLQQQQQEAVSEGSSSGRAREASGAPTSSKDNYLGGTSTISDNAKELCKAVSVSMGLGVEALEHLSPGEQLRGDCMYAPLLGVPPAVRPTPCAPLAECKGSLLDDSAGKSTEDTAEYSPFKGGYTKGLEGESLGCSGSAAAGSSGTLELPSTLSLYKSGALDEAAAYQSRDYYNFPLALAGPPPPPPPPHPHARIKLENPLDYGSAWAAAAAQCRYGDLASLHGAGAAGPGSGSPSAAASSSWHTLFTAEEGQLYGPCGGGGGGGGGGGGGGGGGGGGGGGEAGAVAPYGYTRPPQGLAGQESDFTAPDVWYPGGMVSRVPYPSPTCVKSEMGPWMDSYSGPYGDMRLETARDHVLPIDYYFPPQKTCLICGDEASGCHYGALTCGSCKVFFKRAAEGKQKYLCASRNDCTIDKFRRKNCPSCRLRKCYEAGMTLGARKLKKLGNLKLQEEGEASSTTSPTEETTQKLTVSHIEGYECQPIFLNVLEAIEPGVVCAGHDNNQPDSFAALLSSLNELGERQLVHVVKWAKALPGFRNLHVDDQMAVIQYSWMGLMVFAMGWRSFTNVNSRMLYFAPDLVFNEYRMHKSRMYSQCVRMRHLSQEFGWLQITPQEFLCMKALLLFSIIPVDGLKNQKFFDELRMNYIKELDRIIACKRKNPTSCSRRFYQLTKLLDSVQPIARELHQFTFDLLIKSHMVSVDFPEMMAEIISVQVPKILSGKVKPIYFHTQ
Summary of the method: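 Cell line: GeneBLAzer AR-UAS-bla GripTite (HEK293). Stimulus: R1881 added after compound. Exposure: 16 h, 37C, 5% CO2. Readout: LiveBLAzer B/G FRET fluorescence after 2 h at room temperature.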

[7] = target: Androgen receptor (Homo sapiens) (UniProt P10275); assay: qHTS assay to identify small molecule agonists of the androgen receptor (AR) signaling pathway (AID 743036; active means well fitted activation curve with a large enough effect in the signal ratio in the repeat runs, with a control signal flat, not every such curve was filed as active; the % refers to the signal ratio)
Summary of the method: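 HEK293 cells stably carrying a UAS-driven beta-lactamase reporter (GeneBLAzer AR-UAS-bla-GripTite) were plated at 2,000 cells/well, rested 4 h at 37C, then exposed to compounds in DMSO for 16 h. LiveBLAzer B/G FRET substrate was added for 2 h at room temperature; fluorescence read.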

[8] = target: Androgen receptor (Homo sapiens) (UniProt P10275); assay: qHTS assay to identify small molecule agonists of the androgen receptor (AR) signaling pathway using the MDA cell line (AID 743040; further: nearly all actives have a fitted effect of over 20% in size)
Summary of the method: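 MDA-kb2 breast carcinoma cells carrying MMTV-luciferase (responsive to AR and GR), plated 5 h then treated 16 h with compounds at 37C, 0% CO2. Read-out was ONE-Glo luminescence after 30 min at room temperature.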

[9] = target: Androgen receptor (Homo sapiens) (UniProt P10275); assay: qHTS assay to identify small molecule antagonists of the androgen receptor (AR) signaling pathway using the MDA cell line (AID 743042; further: nearly all actives have a fitted effect of over 55% in size)
Summary of the method: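 MDA-kb2 breast carcinoma cells carrying MMTV-luciferase (AR/GR responsive) were co-treated with compounds and the agonist R1881 for 16 h at 37C. Inhibition read as ONE-Glo luminescence; CellTiter-Fluor fluorescence measured in parallel for cytotoxicity.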

[10] = qHTS assay for identifying genotoxic compounds that show differential cytotoxicity against isogenic chicken DT40 cell lines with known DNA damage response pathways - wild type cell line (AID 743012); further: nearly all actives have a fitted effect of over 60% in size; further: potency means the concentration at half of the fitted maximal effect
Summary of the method: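 Quantitative HTS on parental DT40 cells: 40 h compound treatment at 37 C/5% CO2, with viability then determined by CellTiter-Glo luminescence. Values serve as the DNA repair-proficient reference for differential cytotoxicity.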

Cc1ncsc1CCCl
Potency [1]: inactive
Potency [2]: inactive
Potency [3]: inactive
Potency [4]: inactive

C=C(C)[C@@H]1CC=C(C=O)CC1
Potency [1]: inactive
Potency [2]: 61.1 µM (active)
Potency [3]: 54.5 µM (active)
Potency [5]: inactive
Potency [4]: inactive

CCOP(=S)(OCC)SCSP(=S)(OCC)OCC
Potency [1]: inactive
Potency [2]: 61.1 µM (active)
Potency [3]: 61.1 µM (active)
Potency [5]: inactive
Potency [4]: inactive

CC(C)(C)C(=O)C(Oc1ccc(Cl)cc1)n1cncn1 (configuration not stated)
Potency [1]: inactive
Potency [2]: 30.6 µM (active)
Potency [3]: 30.6 µM (active)
Potency [5]: inactive
Potency [4]: inactive

O=C(Oc1ccc(Br)cc1)N1CCN2CCC1CC2
Potency [1]: inactive
Potency [2]: 54.5 µM (active)
Potency [3]: 61.1 µM (active)
Potency [5]: inactive
Potency [4]: inactive

ClC(Br)Br
Potency [1]: inactive
Potency [2]: inactive
Potency [3]: inactive
Potency [5]: inactive
Potency [4]: inactive

CC(=O)CCc1ccc2c(c1)OCO2
Potency [1]: inactive
Potency [2]: inactive
Potency [3]: inactive
Potency [5]: inactive
Potency [4]: inactive

N#CC(O)c1ccccc1 (configuration not stated)
Potency [1]: inactive
Potency [2]: inactive
Potency [3]: inactive
Potency [4]: inactive

Cc1cnc[nH]1
Potency [1]: inactive
Potency [2]: inactive
Potency [3]: inactive
Potency [5]: inactive
Potency [6]: inactive
outcome [7]: inactive
Potency [8]: inactive
outcome [9]: inactive

CC(C)[N+](=O)[O-]
Potency [1]: inactive
Potency [2]: inactive
Potency [3]: inactive
Potency [5]: inactive
Potency [4]: inactive

NC(=O)O
Potency [1]: inactive
Potency [2]: inactive
Potency [3]: inactive
Potency [5]: inactive
Potency [4]: inactive

C[C@]12CC[C@H]3[C@@H](CC=C4C[C@@H](O)CC[C@@]43C)[C@@H]1CC[C@@H]2O
Potency [1]: inactive
Potency [2]: inactive
Potency [3]: 29.8 µM (active)
Potency [5]: inactive
Potency [4]: inactive

CCC(Cl)[N+](=O)[O-] (configuration not stated)
Potency [1]: inactive
Potency [2]: inactive
Potency [3]: inactive
Potency [5]: inactive
Potency [4]: inactive

OC(c1ccc(F)cc1)(c1cncnc1)c1ccccc1Cl (configuration not stated)
Potency [1]: inactive
Potency [2]: 30.6 µM (active)
Potency [3]: 61.1 µM (active)
Potency [5]: inactive
Potency [4]: inactive

O=C(CCN1CC1)OCC(CO)(COC(=O)CCN1CC1)COC(=O)CCN1CC1
Potency [1]: inactive
Potency [2]: inactive
Potency [3]: inactive
Potency [4]: inactive

N#CCCC#N
Potency [10]: inactive
Potency [2]: inactive
Potency [3]: inactive
Potency [5]: inactive
Potency [4]: inactive

O=CNC(N1CCN(C(NC=O)C(Cl)(Cl)Cl)CC1)C(Cl)(Cl)Cl (configuration not stated)
Potency [1]: inactive
Potency [2]: 61.1 µM (active)
Potency [6]: 6.16 µM (active)
outcome [7]: inactive
Potency [8]: inactive
outcome [9]: inactive

CC(CCc1ccccc1)NC(C)C(O)c1ccc(O)cc1 (configuration not stated)
Potency [1]: inactive
Potency [3]: inactive

CCOC(=O)N(C)C(=O)CSP(=S)(OCC)OCC
Potency [1]: inactive
Potency [3]: 24.3 µM (active)
Potency [4]: inactive

ClC(Cl)Br
Potency [10]: inactive
Potency [2]: inactive
Potency [3]: inactive
Potency [4]: inactive

COc1cc(OC)nc(NC(=O)NS(=O)(=O)c2ncccc2C(=O)N(C)C)n1
Potency [2]: inactive
Potency [3]: inactive
Potency [5]: inactive
Potency [4]: inactive

CC(=O)[C@H]1CC[C@H]2[C@@H]3CC[C@H]4C[C@H](O)CC[C@]4(C)[C@H]3C(=O)C[C@]12C
Potency [1]: inactive
Potency [5]: inactive

C=CCC1=C(C)[C@@H](OC(=O)[C@@H]2[C@@H](C=C(C)C)C2(C)C)CC1=O
Potency [10]: 15.4 µM (active)
Potency [2]: 24.3 µM (active)
Potency [3]: 15.4 µM (active)

CCCCP(CCCC)CCCC
Potency [1]: inactive
Potency [3]: inactive
Potency [5]: inactive
Potency [4]: inactive

CCOP(=S)(OCC)Oc1nc(Cl)n(C(C)C)n1
Potency [1]: inactive
Potency [2]: 68.6 µM (active)
Potency [5]: inactive
Potency [4]: inactive

CC(Oc1ccc(Oc2ncc(C(F)(F)F)cc2Cl)cc1)C(=O)O (configuration not stated)
Potency [2]: 68.6 µM (active)
Potency [3]: 61.1 µM (active)
Potency [8]: inactive

CCC(C)(C)c1cc(-n2nc3ccccc3n2)c(O)c(C(C)(C)CC)c1
Potency [2]: inactive
Potency [3]: inactive
Potency [5]: inactive
Potency [6]: inactive
outcome [7]: inactive
Potency [8]: inactive
Potency [4]: inactive
outcome [9]: inactive

CC(C=O)Cc1ccc2c(c1)OCO2 (configuration not stated)
Potency [10]: inactive
Potency [3]: inactive
Potency [5]: inactive
Potency [4]: inactive

Nc1n[nH]c(N)n1
Potency [1]: inactive
Potency [2]: inactive
Potency [5]: inactive
Potency [4]: inactive

CCC/C(=N\OCC)C1=C(O)CC(CC(C)SCC)CC1=O (configuration not stated)
Potency [1]: inactive
Potency [2]: 61.5 µM (active)
Potency [3]: 61.5 µM (active)
Potency [4]: inactive

CCCSP(=S)(OCC)Oc1ccc(Cl)cc1Cl (configuration not stated)
Potency [1]: inactive
Potency [3]: 61.1 µM (active)
Potency [5]: inactive
Potency [4]: inactive

[Cl][Sn]([Cl])([Cl])[Cl]
Potency [10]: inactive
Potency [2]: inactive
Potency [3]: inactive
Potency [4]: inactive

O=NN1CCCCC1
Potency [10]: inactive
Potency [2]: inactive
Potency [3]: inactive
Potency [6]: inactive
outcome [7]: inactive
Potency [8]: inactive
Potency [4]: inactive
outcome [9]: inactive

COP(=S)(OC)Oc1c(Cl)cc(C)cc1Cl
Potency [1]: inactive
Potency [5]: inactive
Potency [4]: inactive

CC(COc1ccc(Oc2ccccc2)cc1)Oc1ccccn1 (configuration not stated)
Potency [1]: inactive
Potency [3]: 61.1 µM (active)
Potency [5]: inactive
outcome [7]: inactive
Potency [8]: inactive
Potency [4]: inactive
outcome [9]: inactive

O=[N+]([O-])c1cccc2cccnc12
Potency [1]: inactive
Potency [5]: inactive

c1coc(-c2nc3ccccc3[nH]2)c1
Potency [2]: 24.3 µM (active)
Potency [3]: 54.5 µM (active)
Potency [4]: inactive

OC(Cn1cncn1)(c1ccc(F)cc1)c1ccccc1F (configuration not stated)
Potency [1]: inactive
Potency [5]: inactive
Potency [4]: inactive

CC1(C)CON(Cc2ccccc2Cl)C1=O
Potency [1]: inactive
Potency [2]: 68.6 µM (active)
Potency [5]: inactive
Potency [4]: inactive

COP(=S)(OC)Oc1ccc(S(N)(=O)=O)cc1
Potency [1]: inactive
Potency [3]: inactive
Potency [5]: inactive
Potency [4]: inactive

Cc1ncc2n1-c1ccc(Cl)cc1C(c1ccccc1F)=NC2
Potency [1]: inactive
Potency [2]: inactive
Potency [5]: inactive
Potency [4]: inactive

CC1(C(=O)Nc2ccc(O)c(Cl)c2Cl)CCCCC1
Potency [10]: 68.6 µM (active)
Potency [2]: 61.1 µM (active)
Potency [3]: 61.1 µM (active)
Potency [5]: inactive
Potency [4]: inactive

CCc1cc2c(s1)-n1c(C)nnc1CN=C2c1ccccc1Cl
Potency [1]: inactive
Potency [2]: inactive
Potency [5]: inactive
Potency [4]: inactive

CSc1nc(N=[N+]=[N-])nc(NC(C)C)n1
Potency [1]: inactive
Potency [2]: 61.1 µM (active)
Potency [4]: inactive

COC(=O)C1=CCCN(C)C1
Potency [10]: inactive
Potency [3]: inactive
Potency [5]: inactive
Potency [4]: inactive

CN1CCN(C(=O)O[C@H]2c3nccnc3C(=O)N2c2ccc(Cl)cn2)CC1
Potency [1]: inactive
Potency [3]: inactive
Potency [5]: inactive
Potency [4]: inactive

Clc1cccc(N2CCNCC2)c1
Potency [1]: inactive
Potency [4]: inactive

CC1CCCCC1NC(=O)Nc1ccccc1 (configuration not stated)
Potency [1]: inactive
Potency [5]: inactive

COC(=O)C(C)Oc1ccc(Oc2ccc(Cl)cc2Cl)cc1 (configuration not stated)
Potency [1]: inactive
Potency [3]: 68.6 µM (active)
Potency [5]: inactive
Potency [4]: inactive

O=C(O)C(Br)CBr (configuration not stated)
Potency [1]: inactive
Potency [3]: inactive
Potency [5]: inactive
